The nature of assay [1]: resazurin metabolic signal in HepG2 cells – cell-based, resazurin fluorescence, 24 h, PK04 Diversity Set, profiling panel (AID 1172). Further: test concentration not given here. As to conditions: HepG2 viability, higher = more signal. For orientation: Resazurin is reduced to fluorescent resorufin, in cell work by metabolically active cells.
Assay [2] can be described thus: budding yeast growth changes without added modifier – OD600, strain BY4716, 24 h, basal condition, primary screen (AID 1173). The note with it: S. cerevisiae BY4716 growth, OD600, 24 h; higher = more signal, called active from +8 up or from −8 down.
Assay [3] in a line: viability profiling in MM1S myeloma cells – cell-based, resazurin fluorescence, basal, 24 h, PK04 Diversity Set, profiling panel (AID 1174). Further: test concentration not given here. As to conditions: higher = more signal, called active from +8 up or from −8 down.
The target in assay [4] is Dihydroorotate dehydrogenase (quinone), mitochondrial (Plasmodium falciparum (isolate 3D7)) (UniProt Q08210). Kind of assay: inhibition of P. falciparum DHODH – biochemical, C-terminal His tag, absorbance 600 nm, primary screen (AID 1175).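 Further: recombinant parasite enzyme with a five histidine tag at its C terminus; test concentration not given here.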 As to conditions: PfDHODH enzyme, DCIP absorbance 600 nm; higher = more signal, called active from +8 up or from −8 down.
Sequence of Dihydroorotate dehydrogenase (quinone), mitochondrial (Plasmodium falciparum (isolate 3D7)) (Q08210 whole entry, looked up): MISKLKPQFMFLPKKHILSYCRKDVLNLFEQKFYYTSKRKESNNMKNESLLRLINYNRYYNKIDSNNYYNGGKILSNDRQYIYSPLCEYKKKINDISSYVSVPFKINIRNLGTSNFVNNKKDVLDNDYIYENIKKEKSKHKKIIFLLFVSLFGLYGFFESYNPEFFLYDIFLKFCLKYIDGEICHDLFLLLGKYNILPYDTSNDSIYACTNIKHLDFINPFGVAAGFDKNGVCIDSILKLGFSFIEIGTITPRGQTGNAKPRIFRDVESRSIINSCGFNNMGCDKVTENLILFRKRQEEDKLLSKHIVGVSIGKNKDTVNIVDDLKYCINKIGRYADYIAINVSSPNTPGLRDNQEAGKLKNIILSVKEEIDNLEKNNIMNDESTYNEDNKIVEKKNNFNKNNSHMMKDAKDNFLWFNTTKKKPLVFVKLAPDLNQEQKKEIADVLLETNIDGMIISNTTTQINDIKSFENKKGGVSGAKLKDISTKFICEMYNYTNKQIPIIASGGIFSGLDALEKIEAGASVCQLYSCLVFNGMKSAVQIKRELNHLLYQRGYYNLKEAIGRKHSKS
Assay [5] is described as follows: inhibition of PAO1 biofilm formation – strain PAO1, LB-PBS medium, absorbance 600 nm, primary screen (AID 1176). Further: test concentration not given here. As to conditions: P. aeruginosa PAO1 growth/biofilm, A600, 12 h; higher = more signal.
Assay [6] is described as follows: growth modulation of vineyard yeast isolate – strain RM11-1a, OD600, basal, 24 h, primary screen (AID 1177).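 Further: cultures grown under basal conditions with no added stressor; test concentration not given here.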 As to conditions: S. cerevisiae RM11-1a growth, OD600, 24 h; higher = more signal, called active from +8 up or from −8 down.
The nature of assay [7]: growth of efflux-deficient E. coli DRC39 – strain DRC39, OD650, 24 h, E. coli filamentation inducers, primary screen (AID 1178).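 Further: growth measured as culture turbidity by optical density at 650 nm; test concentration not given here.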 The note with it: E. coli DRC39 acrAB, higher = more signal, called active from +8 up or from −8 down.
Assay [8] is described as follows: growth of efflux-deficient E. coli DRC39 – strain DRC39, OD650, 48 h, E. coli filamentation inducers, primary screen (AID 1179).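 Further: screen aims at cell division blockers that make cells filament.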 As to conditions: E. coli DRC39 delta-acrAB growth, higher = more signal, called active from +8 up or from −8 down.
Assay [9] is described as follows: viability profiling in RPMI8226 myeloma cells – cell-based, resazurin fluorescence, basal, 24 h, PK04 Diversity Set, profiling panel (AID 1180).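 Further: RPMI8826 multiple myeloma cell line at 5000 cells per well; test concentration not given here.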 As to conditions: higher = more signal.
For assay [10], the target named is E3 ubiquitin-protein ligase XIAP (Homo sapiens) (UniProt P98170). Nature of the assay: small molecules binding XIAP protein – biophysical, small-molecule microarray, fluorescence 635 nm, primary screen (AID 1181).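 Further: score merges 667 nm emission and signal to noise over triplicate slides.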 The note with it: higher = more signal.
Sequence of E3 ubiquitin-protein ligase XIAP (Homo sapiens) (P98170 whole entry, looked up): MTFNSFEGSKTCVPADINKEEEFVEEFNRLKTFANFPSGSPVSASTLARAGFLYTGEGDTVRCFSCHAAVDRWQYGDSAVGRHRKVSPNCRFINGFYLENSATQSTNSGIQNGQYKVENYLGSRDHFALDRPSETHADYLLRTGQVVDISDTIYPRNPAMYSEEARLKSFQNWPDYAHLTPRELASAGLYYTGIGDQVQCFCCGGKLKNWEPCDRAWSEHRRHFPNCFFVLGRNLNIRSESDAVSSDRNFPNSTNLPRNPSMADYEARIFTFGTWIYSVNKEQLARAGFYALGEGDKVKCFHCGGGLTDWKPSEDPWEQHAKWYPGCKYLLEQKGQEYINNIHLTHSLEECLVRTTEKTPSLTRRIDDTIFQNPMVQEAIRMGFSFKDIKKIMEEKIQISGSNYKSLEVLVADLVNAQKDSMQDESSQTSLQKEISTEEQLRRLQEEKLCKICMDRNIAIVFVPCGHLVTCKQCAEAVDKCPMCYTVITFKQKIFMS

The source made the active and inactive calls. Unless noted, how the calls were made is not given here.

For 12 compounds, z-score and composite z-score results are on record in PubChem BioAssay.

Consider `CCOC(=O)CCN1C(=O)[C@H]2[C@H]3[C@H](O)[C@H](O)CC(=NOCC(C)C)[C@@H]3CC[C@H]2C1=O`, for which the z-score in assay [1] is -0.452; in [2], -0.824 (inactive); in assay [3], -0.665 (inactive); in assay [5], 0.377 (inactive); in assay [6] it was -0.992 (inactive); in assay [7], -0.268 (inactive). For the same compound, the z-score in assay [8] was -0.321 (inactive); in assay [9], -0.889. For the same compound, the results for the composite z-score in assay [4] and in assay [10] were -0.449 (inactive) and 0.0819, respectively.

As for `CON=C(C)CCN1CCCCc2nc(C)c(C)cc21`, the z-score in assay [1] was -0.18; in assay [2], -0.571 (inactive); in assay [3], 0.183 (inactive); in assay [5], 0.323 (inactive); in assay [6], -0.11 (inactive); in [7], 0.852 (inactive). Moreover, the values for the z-score in assay [8] and in [9] were -0.78 (inactive) and 0.6, respectively. The figures for the composite z-score in assay [4] and in assay [10] were -1.07 (inactive) and 0.496, respectively.

For `O=C1CCCC=C1C(O)C1CCCCC1` (stereo not given), the z-score was -0.075 in assay [1]; -0.143 (inactive) in assay [2]; -0.254 (inactive) in assay [3]; -0.458 (inactive) in assay [5]; -0.647 (inactive) in [6]; 0.342 (inactive) in assay [7]. For the same compound, the results for the z-score in assay [8] and in assay [9] were 0.456 (inactive) and 0.289, respectively. The composite z-score was -1.76 (inactive) in assay [4] and -0.242 in [10].

With `CCOC(=O)[C@H](CC(C)C)NC(=O)CCC1CC(OC(=O)NCc2ccc3c(c2)OCO3)CC2(CCCC(COC(=O)NCCC(C)C)O2)O1` (stereo not given in full), the z-score in [1] is 0.54; in assay [2], -0.214 (inactive); in assay [3] it was 1.03 (inactive); in assay [5] it was 0.462 (inactive); in [6], 0.175 (inactive); in assay [7] it was 1 (inactive). The z-score is -0.0965 (inactive) in [8] and 0.497 in [9]. Moreover, the composite z-score was 0.126 (inactive) in assay [4] and 0.0065 in assay [10].

With `O=C1[C@H]2[C@H]3[C@H](O)[C@H](O)CC(=NOC[C@@H](O)COCc4ccco4)[C@@H]3CC[C@H]2C(=O)N1c1cccc(Oc2ccccc2)c1`, the z-score in assay [1] was 0.928; in assay [2] it was -0.378 (inactive); in [3], 0.25 (inactive); in assay [5], -0.389 (inactive); in assay [6], -1 (inactive); in [7] it was -0.25 (inactive). Further, the z-score in assay [8] was -1.28 (inactive); in [9], 0.0789. Moreover, the composite z-score in assay [4] was 0.295 (inactive); in assay [10], 0.1.

Turning to `CCCNC(=O)OC[C@H]1O[C@H](CCON=C[C@@H](NS(=O)(=O)c2ccc(C)cc2)[C@H](C)C=CCC(=O)OC)C=C[C@@H]1Oc1ccc(OC)cc1`, the z-score is -0.765 in assay [1]; 0.0177 (inactive) in [2]; 0.0958 (inactive) in [3]; 0.311 (inactive) in assay [5]; -0.803 (inactive) in assay [6]; 0.101 (inactive) in [7]. In addition, the z-score in [8] is -0.138 (inactive); in assay [9] it was 0.732. Moreover, the composite z-score in assay [4] was 0.216 (inactive); in assay [10] it was -0.207.

With `CSCC[C@@H]1NC(=O)CC=C[C@@H](C)COC(=O)[C@H](C)COC1=O`, the z-score was 0.376 in assay [1]; -1.59 (inactive) in [2]; 0.745 (inactive) in assay [3]; 0.483 (inactive) in assay [5]; -2.43 (inactive) in assay [6]; 1.17 (inactive) in [7]. In addition, the values for the z-score in [8] and in assay [9] were -0.216 (inactive) and -0.135, respectively. Moreover, the results for the composite z-score in assay [4] and in assay [10] were -0.766 (inactive) and 0.418, respectively.

As to `CC(C)=NO[C@H](C)c1cn([C@@H]2COC[C@H]2O)nn1`, the z-score in assay [1] is -1.51; in [2] it was -0.0346 (inactive); in assay [3], -0.508 (inactive); in assay [5], 0.101 (inactive); in assay [6], -0.683 (inactive); in assay [7] it was 0.504 (inactive). Besides, the z-score in assay [8] is 0.82 (inactive); in [9] it was -0.469. Moreover, the composite z-score in assay [4] was 0.0741 (inactive); in [10] it was -0.152.

For `O=C1C[C@@H](O)[C@@H](O)[C@@H]2[C@@H]3C(=O)N(c4ccc(F)cc4F)C(=O)[C@@H]3CC[C@H]12`, the z-score in assay [1] is -0.635; in assay [2], 0.021 (inactive); in [3] it was -0.175 (inactive); in [5] it was 0.471 (inactive); in assay [6] it was -0.304 (inactive); in assay [7] it was -0.297 (inactive). The z-score in assay [8] is -1.31 (inactive); in assay [9], -0.413. Moreover, the composite z-score was -0.0528 (inactive) in assay [4] and -0.214 in assay [10].

As for `COc1cccc([C@H]2Oc3ccc(OC)cc3C(=NO[C@@H](C)c3cc(-c4c(C)cc(C)cc4C)no3)[C@@H]2O)c1`, the z-score was -0.406 in assay [1]; 1.18 (inactive) in [2]; 0.0117 (inactive) in assay [3]; 0.523 (inactive) in [5]; 1.96 (inactive) in [6]; 0.243 (inactive) in assay [7]. Also, the z-score in assay [8] was -1.43 (inactive); in assay [9] it was -0.116. The figures for the composite z-score in assay [4] and in assay [10] were -2.77 (inactive) and -0.336, respectively.

On to `CC1(C)O[C@H]2O[C@H]([C@H](O)CON=C3[C@H]4CCn5c(=O)n(-c6ccccc6)c(=O)n5[C@H]4[C@H](O)[C@@H]4O[C@H]34)[C@H](O)[C@H]2O1`, for which the z-score in assay [1] was -0.294; in [2], -0.139 (inactive); in assay [3], 0.159 (inactive); in assay [5], 0.593 (inactive); in assay [6] it was -0.894 (inactive); in assay [7] it was 0.483 (inactive). In addition, the z-score in [8] was -0.516 (inactive); in [9], 0.343. The composite z-score is -0.327 (inactive) in assay [4] and -0.0767 in assay [10].

Regarding `CC(=O)OC[C@H]1O[C@H](CC=NOC[C@@H](O)[C@H]2O[C@@H]3OC(C)(C)O[C@@H]3[C@H]2O)C=C[C@@H]1OC(C)=O`, the z-score in assay [1] was 0.287; in assay [2], 0.933 (inactive); in assay [3], -1.15 (inactive); in assay [5] it was -0.124 (inactive); in [6] it was 1.08 (inactive); in assay [7], 0.644 (inactive). The z-score in assay [8] is -0.717 (inactive); in assay [9], -0.754. Also, the composite z-score in assay [4] was 0.189 (inactive); in assay [10] it was 0.013.
